Screen size: about 340,000 compounds; about 3,300 (0.97%) were called active. The sample as a whole holds a higher share of actives than the screen did. Values without a mark were called inactive.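 The calls were made as follows: active = mean activation above about 17%, with every replicate also reaching it (limit read from the data, passing the limit was not always enough); inconclusive = only one of the two conditions met; inactive = the rest.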

The assay deals with Protein FosB (Mus musculus) (UniProt P13346). Kind of assay: enhancers of mouse delta FosB DNA binding – biochemical, fluorescence polarization, TAMRA-CDK5 oligo, single point, primary screen (AID 493131).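 Also: fluorescence polarization rise as delta FosB binds a TAMRA Cdk5 AP-1 oligo.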 The note with it: purified delta FosB, at 25 µM, stronger effect = higher value, percent of positive-control signal above neutral wells. A general note: In fluorescence polarisation assays a small probe gives low polarisation when free and higher when bound to something large.
Sequence of Protein FosB (Mus musculus) (P13346 whole entry, looked up): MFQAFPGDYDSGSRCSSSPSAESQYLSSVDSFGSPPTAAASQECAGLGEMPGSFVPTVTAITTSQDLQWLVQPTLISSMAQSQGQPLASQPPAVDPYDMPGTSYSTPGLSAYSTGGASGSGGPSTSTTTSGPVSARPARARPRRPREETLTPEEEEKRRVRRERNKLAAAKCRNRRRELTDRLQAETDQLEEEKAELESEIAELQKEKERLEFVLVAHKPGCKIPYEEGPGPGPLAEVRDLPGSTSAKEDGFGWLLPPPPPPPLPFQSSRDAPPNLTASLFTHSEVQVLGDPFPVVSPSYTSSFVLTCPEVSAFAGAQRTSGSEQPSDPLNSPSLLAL
With `CSc1ncccc1C(=O)Nc1ccc2c(c1)OCO2`, the activation was -5.35%.

With `Cc1ccc(C)c(NC(=O)C(c2ccccc2)N2CCN(CC(=O)NC3CC3)CC2)c1` (configuration not stated), the activation is -10.9%. As to `Cc1ccc(NC(=O)/C(=C\c2ccccc2)NC(=O)c2ccco2)cc1`, the activation is 10.9%. With `CCC(=O)NC(Nc1cc(C)ccn1)(C(F)(F)F)C(F)(F)F` the figure was -2.53%. Regarding `C=CCNC(=O)c1ccc2c3n(nc2c1)-c1ccc(C)cc1CO3`, the activation was -4.63%.

As to `Cc1ccccc1Nc1c([N+](=O)[O-])ccc2nonc12`, the activation was -0.872%. With `COc1ccc(CCNC(=O)c2nnc(CS(=O)(=O)c3ccccc3)o2)cc1OC`, the activation is -8.02%. Take `COc1ccccc1C(=O)NCC(=O)OCC(=O)Nc1nnc(-c2ccccc2)o1`: the activation is 0.87%.

Take `O=C(Nc1ccc(N2CCCC2=O)cc1)c1cncc(Br)c1`: the activation is -1.59%. As for `Cc1ccc(C(=O)NC(C)c2ccccc2)cc1Br` (configuration not stated), the activation is -1.72%. With `CCCC(=O)N(CCN1CCOCC1)c1nc2ccc(OCC)cc2s1`, the activation is 1.55%. Regarding `CCN(C(=O)CSc1nc2ccccc2n1CC)C1CCS(=O)(=O)C1` (configuration not stated), the activation is -12.5%. On to `O=C(CN1C(=O)S/C(=C\c2ccccc2F)C1=O)NCCCn1ccnc1`, for which the activation was -4.31%. With `COc1ccc(/C=N/NC(=O)c2ccncc2)cc1CN1CCCc2ccccc21` the figure was -19.4%; with `CC1(C(=O)O)CCC(C(=O)Nc2ccc(Cl)c(Cl)c2)C1(C)C` (configuration not stated), -5.56%. In the case of `Brc1ccccc1C1Nc2cccc3cccc(c23)N1`, the activation was -8.49%. To `O=C(Cn1cc(-c2nnnn2-c2ccc(Cl)cc2)c(=O)c2ccccc21)c1ccccc1` belongs 114% (active); to `CC(Oc1cc2oc(=O)c3c(c2cc1Cl)CCCC3)C(=O)NCc1ccncc1` (configuration not stated), -1.99%. To `O=C(Nc1ccc(S(=O)(=O)Nc2ccccn2)cc1)c1ccccc1` belongs -2.22%; to `CC(C)C(NC(=O)c1cccc(S(=O)(=O)N2CCOCC2)c1)C(=O)NCCc1ccccn1` (configuration not stated), -1.29%; to `Cc1ccc(C(=O)NNC(=O)c2cc3cc4ccccc4nc3s2)cc1`, 26.4% (active).

As to `CCOc1cc(NC(=O)c2ccccc2C(=O)O)c(OCC)cc1NC(=O)c1ccccc1F`, the activation is -3.46%. As to `CCn1cc(CN2CCC(C(=O)Nc3cccc(-c4cccc(Cl)c4)c3)CC2)c(C)n1`, the activation was -5.85%.

Turning to `O=C(Cn1nnc(-c2ccc3c(c2)OCO3)n1)NCc1ccco1`, the activation was 33.3% (active). Regarding `Cc1c(C(=O)NCCN2CCOCC2)sc2nc(-c3ccc(F)cc3)cn12`, the activation is -10.6%. With `CC(C)C(OC(=O)c1cccs1)C(=O)NC1CCCCC1` (configuration not stated), the activation was 0.731%. With `O=C(NCCCn1ccnc1)C1CCCN(S(=O)(=O)c2cc(Cl)ccc2Cl)C1` (configuration not stated) the figure was -4.73%. With `Cc1ccc(NC(=O)C(CC(=O)O)C2CCCO2)c(C)c1` (configuration not stated) the figure was -0.253%; with `CCOc1ccc(Cn2nnc(C(=O)Nc3ccc(OC)cc3OC)c2N)cc1`, 7.56%. `COc1ccc(CCNC(=O)C2CCCN2C(=O)Nc2ccccc2)cc1OC` (configuration not stated): the activation is 1.24%.

Consider `COc1ccc(S(=O)(=O)N(C)CC(=O)Nc2ccc3c(c2)OCCO3)cc1OC`, for which the activation was -3.7%. To `Cc1nnnn1/C(=C\c1ccccc1)C(=O)OCC(=O)N1CC2(C)CC1CC(C)(C)C2` (configuration not stated) belongs -16.8%; to `CC(Sc1nc(-c2ccccc2)cc(C(F)(F)F)n1)C(=O)Nc1ccc2c(c1)OCO2` (configuration not stated), 30.4% (active); to `CSc1nc2c(c(=O)[nH]1)C(c1cccc(Cl)c1Cl)CC(=O)N2` (configuration not stated), -2.19%.

With `COc1cccc(/C=C2/SC(=S)N(CC(=O)NC3C=CS(=O)(=O)C3)C2=O)c1` (configuration not stated), the activation was 35.9% (active). In the case of `O=C(NCCN=C1NS(=O)(=O)c2ccccc21)c1ccc(S(=O)(=O)N2CCOCC2)cc1`, the activation was -16.1%. For `CC(=O)Nc1ccc(S(=O)(=O)NCC(=O)OCc2cc(=O)oc3ccc4ccccc4c23)cc1`, the activation is 38.6% (active).

On to `C/C(CC(=O)Nc1cccc(C(F)(F)F)c1)=N\NC(=O)C(=O)NCC(C)C`, for which the activation is -12.7%. To `COC(=O)CNC(=O)c1ccc(OC2CCN(C(=O)C3CC3)CC2)cc1` belongs 4.73%. As for `COc1cc(CNCc2ccc(OC)c3ccccc23)cc(OC)c1OC`, the activation is -10.2%. To `COc1ccc(S(=O)(=O)N2CCC(C(=O)NCCC(=O)NCc3cccc(OC)c3)CC2)cc1` belongs -3.09%; to `O=C(c1cccc(N2CCCC2=O)c1)N1CCOCC1`, -2.25%; to `CCOc1ccc2nc(NC(=O)c3cc([N+](=O)[O-])ccc3N3CCOCC3)sc2c1`, 26.6% (active).

Turning to `COc1ccc(C(=O)n2nc(-c3ccc(Cl)cc3)nc2N)cc1OC`, the activation was 30.9% (active). As for `O=C(Nc1ccccc1)c1ccc(NC(=O)c2cccs2)cc1`, the activation is 19% (active). With `NC(=O)c1nnsc1-c1ccc(-c2snnc2C(N)=O)cc1` the figure was 12.3%; with `COc1ccccc1NC(=O)C1=C(C)Nc2nnnn2C1c1cccc(Br)c1` (configuration not stated), 27.9% (active). `O=C(COc1ccccc1)Nc1ccc(F)cc1`: the activation was -2.09%. To `O=C(COC(=O)CNS(=O)(=O)c1ccc(F)c(F)c1F)NC1CCCC1` belongs 0.263%; to `COC(=O)c1cccnc1NC(=S)NC(C)C`, -6.13%. As to `CC(=O)Nc1ccc(S(=O)(=O)N2CCN(CCCOc3cc(C)ccc3C)CC2)cc1`, the activation was 0.131%. `COC(=O)c1ccc2ccccc2c1OC1OC(CO)C(O)C(O)C1NC(C)=O` (configuration not stated): the activation is -0.206%. With `CC(C)c1cc(C(=O)O)on1`, the activation was 5.07%. On to `O=C(c1ccc(NS(=O)(=O)c2ccc3[nH]c(=O)[nH]c3c2)cc1)N1CCCCC1`, for which the activation was -5.69%. To `COc1ccc(C(=O)NN2C(=O)C3C(c4ccccc4)C=CC(c4ccccc4)C3C2=O)cc1` (configuration not stated) belongs -10.4%.

Consider `COc1ccc(S(=O)(=O)N2CCCC2CNC(=O)C(=O)NC2CC2)cc1` (configuration not stated), for which the activation is -3.99%. On to `O=C(CN1CCN(S(=O)(=O)/C=C/c2ccccc2)CC1)NC(=O)NCc1ccco1`, for which the activation is -9.92%.

Regarding `Cc1csc(CN(C)C(=O)CC2C(=O)NCCN2CC(C)(C)C)n1` (configuration not stated), the activation was -10.6%. Regarding `Cn1ccc(=Nc2ccc(NC(=O)c3ccc(N=c4ccn(C)c5ccc([N+](=O)[O-])cc45)cc3)cc2)cc1`, the activation is 62.2% (active).

As to `COc1ccc(C(=O)N(C)Cc2ccc(OC)c(OC)c2OC)cc1S(=O)(=O)N1CCOCC1`, the activation is -8.82%. `Cc1cc(C)c(C#N)c(SCC(=O)Nc2ccccc2)n1`: the activation was 3.54%.

Turning to `COc1ccc(CCN(Cc2cc3cccc(C)c3[nH]c2=O)C(=O)N2CCCC2)cc1OC`, the activation is -15.7%. On to `O=C1c2cccnc2C(Nc2ccc(S(=O)(=O)N3CCCCCC3)cc2)N1Cc1ccccc1` (configuration not stated), for which the activation was -10.2%. Regarding `COc1ccc(-c2cc(=O)c3c(O)cc(O[C@@H]4O[C@H](CO[C@@H]5O[C@@H](C)[C@H](O)[C@@H](O)[C@H]5O)[C@@H](O)[C@H](O)[C@H]4O)cc3o2)cc1O`, the activation was 74.8% (active). As for `CC(C)Cn1c(N)c(C(=O)COC(=O)CN2C(=O)C3CC=CCC3C2=O)c(=O)n(C)c1=O` (configuration not stated), the activation was -11.5%. For the compound `COc1cccc(/C=N/NC(=O)CNC(=O)c2ccc(S(=O)(=O)N3CCOCC3)cc2)c1OC`, the activation is 1.33%. In the case of `CC[C@@H](C)[C@@H]1CN([C@@H](C)CN2CCC[C@H]2CN2C(N)=NC[C@H]2C(C)C)C(=N)N1CCc1ccc(Cl)c(Cl)c1`, the activation was 23.1% (active). Consider `COc1ccc(C(=O)n2nc(-c3ccc(C)cc3)nc2N)cc1OC`, for which the activation is 8.05%.

In the case of `CCSc1ccccc1C(=O)Nc1ccc2c(c1)OCO2`, the activation was 0.935%. Take `COC(=O)c1cc(C(=O)N(Cc2ccccc2)c2ccccn2)cc([N+](=O)[O-])c1`: the activation is -5.79%. With `CCOc1ccc(NC(=O)CSc2ncnc3c2sc2ccccc23)cc1`, the activation is -0.561%. In the case of `CC(C)C[C@H]1CN([C@@H](CC(C)C)CN2CCC[C@@H]2CN2C(=O)C(=O)NC[C@@H]2Cc2ccccc2)C(=O)C(=O)N1CCc1ccccc1`, the activation is -16%. Consider `O=C(NCc1ccccc1)C1CCCN(S(=O)(=O)c2cccs2)C1` (configuration not stated), for which the activation is -3.74%. On to `CC1C(=O)Nc2ccccc2N1C(=O)c1ccc(F)cc1F` (configuration not stated), for which the activation was 1.98%. For `Cc1nn(C)cc1CNC(=O)Nc1ccc(Cl)cc1`, the activation is -6.86%. With `COc1ccccc1CNC(=O)COC(=O)CNS(=O)(=O)c1ccc(NC(C)=O)cc1`, the activation was 0.477%. As for `O=C(CN(C(=O)CCC(=O)Nc1nccs1)c1ccc(F)cc1)NCc1ccc2c(c1)OCO2`, the activation is 6.39%. `O=[N+]([O-])c1cc2ccccc2nc1-c1ccccc1`: the activation was -4.74%. With `COc1ccc(-c2cc3n(n2)CCc2nc4ccccc4n2-3)cc1` the figure was 18.1% (active).

Consider `COc1ccc(C(=O)Nc2cc(C)c(NC(=O)c3ccccc3OC)cn2)cc1`, for which the activation was -13.9%. As to `CC1=NN(c2cccc(Cl)c2)C(=O)C12CC(C)=C(C)CS2` (configuration not stated), the activation was -6.87%.

`Cc1ccc(Cn2nnc3c(=O)n(CC(=O)N4CCCCC4)cnc32)cc1`: the activation is 3.79%. As for `CN(C)CC(O)COc1ccc(C(C)(C)c2ccc(OCC(O)CN(C)C)cc2)cc1` (configuration not stated), the activation was 20% (active). To `NC(=NC(=O)c1ccccc1)C1=C(O)CCC1=O` belongs -12.8%; to `CC(=O)c1cccc(NC(=O)c2cc(C)nn2-c2ccccc2)c1`, -9.9%; to `COc1ccc(N2CCN(C(=O)[C@@H](NC(=O)c3cc(OC)cc(OC)c3)C(C)C)CC2)cc1`, -9.58%. With `CCOc1ccc(-n2c(SCC(=O)Nc3ccc(OC)cc3)nc3sc4c(c3c2=O)CCN(C)C4)cc1` the figure was 50.3% (active); with `CC1(C)CC(=O)CC2(C1)NCC(c1ccccc1Cl)c1c2[nH]c2ccccc12` (configuration not stated), -13.7%; with `Cc1ccc(-c2cnc(NC(=O)CCC(=O)N(C)Cc3ccccc3)n2C)cc1`, -2.74%. As to `CC1COc2ccccc2N1C(=O)c1cccnc1Cl` (configuration not stated), the activation is -2.06%. With `COC(=O)c1sc2ncccc2c1OCc1ccc(Cl)cc1Cl` the figure was 17% (active); with `O=C(COc1ccccc1Cl)Nc1ccccc1C(=O)NC1CC1`, -11.8%.

(Values after PubChem BioAssay AID493131 (Broad Institute, 2011).)
